Results reported in PubChem BioAssay AID651650 (Sanford-Burnham Center for Chemical Genomics, 2012).

Biological target: Neuropilin-1 (Homo sapiens) (UniProt O14786)
Assay: blockers of CendR peptide binding to NRP-1 – biochemical, FP and AlphaScreen panel, dose response (AID 651650)
Conditions: NRP-1 b1b2 / RPARPAR peptide binding, FP or AlphaScreen; run 1, at 100 µM (top of the series)

Neuropilin-1 (Homo sapiens), sequence (O14786 whole entry, looked up): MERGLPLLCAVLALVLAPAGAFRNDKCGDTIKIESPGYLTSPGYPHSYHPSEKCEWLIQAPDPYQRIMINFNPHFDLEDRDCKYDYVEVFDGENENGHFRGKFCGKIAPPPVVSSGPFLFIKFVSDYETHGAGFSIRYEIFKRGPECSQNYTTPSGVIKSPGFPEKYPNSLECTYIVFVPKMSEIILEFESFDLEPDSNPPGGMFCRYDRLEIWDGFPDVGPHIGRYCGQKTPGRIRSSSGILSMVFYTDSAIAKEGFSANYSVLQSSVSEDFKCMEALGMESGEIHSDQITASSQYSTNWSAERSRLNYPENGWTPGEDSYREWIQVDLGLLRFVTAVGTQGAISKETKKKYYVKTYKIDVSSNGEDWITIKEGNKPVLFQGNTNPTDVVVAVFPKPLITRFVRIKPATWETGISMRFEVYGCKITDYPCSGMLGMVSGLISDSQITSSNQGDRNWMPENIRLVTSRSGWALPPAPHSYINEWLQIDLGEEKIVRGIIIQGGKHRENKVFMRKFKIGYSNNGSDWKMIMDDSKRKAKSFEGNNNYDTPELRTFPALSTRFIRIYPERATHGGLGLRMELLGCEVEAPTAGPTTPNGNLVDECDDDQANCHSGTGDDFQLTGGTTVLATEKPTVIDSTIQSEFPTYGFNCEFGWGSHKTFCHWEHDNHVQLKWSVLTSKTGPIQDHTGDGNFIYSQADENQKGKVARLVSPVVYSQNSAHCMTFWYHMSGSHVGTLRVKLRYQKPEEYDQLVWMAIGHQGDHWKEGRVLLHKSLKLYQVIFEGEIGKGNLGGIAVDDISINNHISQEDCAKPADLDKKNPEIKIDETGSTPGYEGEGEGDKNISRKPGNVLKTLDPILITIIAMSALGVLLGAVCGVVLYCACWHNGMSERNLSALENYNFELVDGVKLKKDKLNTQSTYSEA

Compared with O=C(NCCCN1CCOCC1)c1ccc2c(=O)n(-c3ccc(F)c(Cl)c3)c(=S)[nH]c2c1, O=C1CCCN1CCCNC(=S)Nc1ccc(Cl)cc1Cl is lower in inhibition: 35.9% for the first, 19.7% for the second.

Compared with COC(=O)CCCC1=CC2=CC(=O)C(C)(OC(=O)c3cccs3)C(=O)C2=CN1CCCOC(C)C (stereo unspecified), CCN(CC(=O)NCc1cccs1)S(=O)(=O)c1ccc(C(C)C)cc1 is lower in inhibition: 93.3% for the first, 1.66% for the second.

Compared with COc1cc2oc(=O)ccc2cc1[C@@H](O)[C@@H]1OC(C)(C)OC1(C)C, COc1ccc(C(=O)N2CCC(C)(C(=O)NS(=O)(=O)C3CC3)C2)cc1F (stereo unspecified) is higher in inhibition: 10.7% for the first, 12.1% for the second.

Going from COc1ccc([C@H]2/C=C\CN(C(=O)C3CC3)[C@@H](C)C(=O)N2Cc2ccc(F)cc2)cc1 to COc1ccc(Cn2c3ccc(OC)cc3c3nc4ccccc4nc32)cc1, the inhibition rises from 30.1% to 78.8%.

First: COc1ccc(N=C2C(=Nc3ccc(OC)cc3)N(c3ccc(N(C)C)cc3)C(=S)N2c2ccc(OC)cc2)cc1
Second: COc1ccc(/C=N/NC(=O)c2ccccc2Cl)cc1CSc1nc2ccccc2s1
The inhibition of the first is higher: 50.6% for the first, 28.7% for the second.

First: CCc1ccc(OC(=O)CN2C(=O)c3ccccc3C2=O)cc1
Second: C[C@@H](NC(=O)c1nc[nH]c1C(=O)NCc1ccccc1)c1ccccc1
The inhibition of the first is higher: 76.9% for the first, 23.1% for the second.

First: CC(C)(C)OC(=O)NCc1ccc(CNC(=O)c2nc[nH]c2C(=O)N2CCN(C(=O)OC(C)(C)C)CC2)cc1
Second: O=C(CSc1nc2ccccc2c(=O)n1-c1ccc(F)cc1F)Nc1ccc2c(c1)CCC2
The inhibition of the first is lower: 16.3% for the first, 21.2% for the second.

First: CCC1CCCCN1C(=S)Nc1ccc(OC(F)F)cc1 (stereo unspecified)
Second: CC(CN1CCCCC1)OC(=O)c1ccc(Cl)cc1Cl (stereo unspecified)
The inhibition of the first is higher: 69.3% for the first, 30.1% for the second.
